Results taken from PubChem BioAssay AID778 (Sanford-Burnham Center for Chemical Genomics, 2007).
About 20,000 (21%) of roughly 96,000 compounds were called active. Not all results are given here. A number with no mark means an inactive call.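 Rule for the calls: active = CYP2C19 inhibition above a set limit at 5 µM in the primary screen (cut at about 50% in these data); inactive = the rest.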

Target: Cytochrome P450 2C19 (Homo sapiens) (UniProt P33261)
Assay: blockers of cytochrome P450 2C19 activity – biochemical, luminescence, ADME assay, primary screen (AID 778);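 note: plate controls were negative control wells for no effect and 2.5 mM tranylcypromine positive control for full effect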
Settings: CYP2C19 Supersomes, luciferin-H EGE luminescence, 30 min; at 5 µM; active compounds read high

Sequence of Cytochrome P450 2C19 (Homo sapiens) (P33261 whole entry, looked up): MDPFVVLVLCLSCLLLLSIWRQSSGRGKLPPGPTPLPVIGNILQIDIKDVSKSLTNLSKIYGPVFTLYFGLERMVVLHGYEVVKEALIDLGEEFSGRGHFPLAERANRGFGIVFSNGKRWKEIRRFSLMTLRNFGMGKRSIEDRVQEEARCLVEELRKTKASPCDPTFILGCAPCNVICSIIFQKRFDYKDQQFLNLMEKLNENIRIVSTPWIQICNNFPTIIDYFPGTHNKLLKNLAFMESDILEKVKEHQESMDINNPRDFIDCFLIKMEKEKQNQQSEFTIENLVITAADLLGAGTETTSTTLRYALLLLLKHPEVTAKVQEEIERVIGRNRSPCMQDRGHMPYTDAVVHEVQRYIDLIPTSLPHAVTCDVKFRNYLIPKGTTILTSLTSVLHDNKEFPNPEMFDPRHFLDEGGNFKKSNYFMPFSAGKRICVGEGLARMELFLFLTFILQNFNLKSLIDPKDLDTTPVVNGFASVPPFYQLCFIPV

Q: COc1ccc2ccccc2c1CNCc1ccccn1 was tested. Which inhibition did it give?
A: 15.9%

Q: CC(C)(C)c1ccc(NC(=O)NCc2ccco2)cc1 was tested. Which inhibition did it give?
A: 2%

Q: How did the inhibition turn out when Cc1ccccc1-n1nnc2c(=O)oc3ccccc3c21 was run?
A: 66.5% (active)

Q: How did the inhibition turn out when Cn1c(=O)n(CCc2ccccc2)c(=O)c2c1nc1n2CCCN1c1ccccc1 was run?
A: 14.9%

Q: Which inhibition does the source give for Cc1ccc(NC(=O)Cn2nc(C)c3ccccc3c2=O)c(C)c1 here?
A: 56.1% (active)

Q: CCOC(=O)N1CCC(O)(c2cc(C)c(C)cc2C)CC1 was tested. Which inhibition did it give?
A: 43.5%

Q: Which inhibition does the source give for COc1ccccc1NC(=O)c1ccc2nc(N3C(=O)CCC3=O)sc2c1 here?
A: 13.6%

Q: Cc1cccc(N(CC(=O)Nc2ccc(-c3nc4ccc(C)cc4s3)cc2)S(C)(=O)=O)c1 was tested. Which inhibition did it give?
A: 1.8%

Q: Which inhibition does the source give for CCC12CN3CC(CC)(CN(C1)C31C(=O)N(C)c3ccc(C)cc31)C2=O (stereo unspecified) here?
A: 15.6%

Q: With CCOC(=O)N1CCN(C(=O)c2nn(-c3ccc(C)cc3)c(=O)c3c2c2ccccc2n3C)CC1 as the compound, how does the inhibition read?
A: -2.9%

Q: For CC1=CC(C)(C)N(C(=O)CSc2nnc(-c3ccccc3)o2)c2ccc(C)cc21, which inhibition is on record?
A: 25.2%

Q: Cc1cc(C)cc(NC(=O)N2CCC(NC(=O)c3ccc(F)cc3)CC2)c1 was tested. Which inhibition did it give?
A: -9.5%

Q: With N#CC1=C(N)N(c2ccc(F)cc2)C(=O)C1 as the compound, how does the inhibition read?
A: -22.3%

Q: COc1ccc(C(=O)Oc2cc(/C=N/NS(=O)(=O)c3ccc(C)cc3)ccc2OC)cc1 was tested. Which inhibition did it give?
A: 4.8%

Q: Which inhibition does the source give for Cc1noc(/C=C/N(C)C)c1S(=O)(=O)N1CCCC(C(=O)NCc2ccco2)C1 (stereo unspecified) here?
A: 39.6%

Q: Which inhibition does the source give for FC(F)(F)c1cnc(Oc2ccccc2-c2nnc(-c3ccc(Cl)cc3)o2)c(Cl)c1 here?
A: 66.1% (active)

Q: For Cc1ccc(C(=O)OC2=CC(=O)CC(C)(C)C2)cc1, which inhibition is on record?
A: 36.6%

Q: How did the inhibition turn out when CCOC(=O)C1(Cc2ccc(O)cc2)NC(c2ccccc2F)C2C(=O)N(C)C(=O)C21 (stereo unspecified) was run?
A: -4.2%

Q: CCOc1ccc(N=Cc2c(O)n(-c3cccc(C)n3)c(=O)c3ccccc23)cc1 was tested. Which inhibition did it give?
A: 23.6%

Q: With Cn1c2c(c(=O)n(C)c1=O)C(c1cccc([N+](=O)[O-])c1)Nc1ccccc1O2 (stereo unspecified) as the compound, how does the inhibition read?
A: 18.9%

Q: For CC(C)CCSc1ncnc2c1oc1nc3c(cc12)COC(C)(C)C3, which inhibition is on record?
A: -1.7%

Q: For Cn1c(=O)oc2cc(S(=O)(=O)N3CCC(C(=O)Nc4ccc(OC(F)(F)F)cc4)CC3)ccc21, which inhibition is on record?
A: 30.4%

Q: How did the inhibition turn out when O=C(O)C1CC=CCC1C(=O)NCCc1ccccc1 (stereo unspecified) was run?
A: -8.8%

Q: With COc1ccc(OC)c(C(=O)CSc2nnc(-c3cccs3)o2)c1 as the compound, how does the inhibition read?
A: 54.9% (active)

Q: With c1ccc(CCC2=NCCn3cccc32)cc1 as the compound, how does the inhibition read?
A: 10.1%

Q: With CC(=O)Nc1nonc1-c1nc2ccccc2n1Cc1ccccn1 as the compound, how does the inhibition read?
A: -7.6%

Q: O=C(CCCn1c(SCC(=O)c2ccc(F)cc2)nc2ccccc2c1=O)NCc1ccco1 was tested. Which inhibition did it give?
A: 70% (active)

Q: With Cc1ccc(C2CC(c3cccc(C)c3)n3nc(N)nc3N2)cc1 (stereo unspecified) as the compound, how does the inhibition read?
A: 45.1%

Q: With COc1ccc(Cl)cc1C(=O)NCc1cn(C)nc1C as the compound, how does the inhibition read?
A: 10.4%

Q: How did the inhibition turn out when O=C(Nc1ccccc1-c1nnn(CC(=O)N2CCN(c3ccccc3)CC2)n1)c1cccs1 was run?
A: 47.5%

Q: How did the inhibition turn out when O=C(COc1cccc(-n2cnnn2)c1)NCCC1=CCCCC1 was run?
A: 89.3% (active)

Q: CC1=NN(Cc2ccccc2)C(=O)/C1=C/c1ccc(N(C)C)cc1 was tested. Which inhibition did it give?
A: 10.1%

Q: How did the inhibition turn out when COC(=O)c1c(NC(=O)c2cccs2)sc2c1CCCC2 was run?
A: 29.6%

Q: How did the inhibition turn out when Cc1ccc(-c2nnn(CC(=O)N(CCO)C(C(=O)NC(C)(C)C)c3ccncc3)n2)cc1 (stereo unspecified) was run?
A: 74% (active)

Q: With O=C(c1ccco1)N1CCN(C(=O)C2c3ccccc3Oc3ccccc32)CC1 as the compound, how does the inhibition read?
A: 88.7% (active)

Q: With CN1CCN(c2ccc(NC(=O)COc3ccc(Cl)cc3Cl)cc2)CC1 as the compound, how does the inhibition read?
A: 17.9%
